Data as given in PubChem BioAssay (Tox21).
Records with an inconclusive call do not appear. A number with no mark means an inactive call. Calls of active or inactive are those of the source. Calls come from the whole dose curve.

Assay: qHTS assay to identify small molecule agonists of H2AX - cell viability counter screen (AID 1224847); note: nearly all actives have a fitted effect of over 30% in size; for activity change, negative = cytotoxicity: top concentration of the series differs between compounds
Conditions: CHO-K1 viability, CellTiter-Glo luminescence, 3 h; series mostly up to 154 µM; activity change, negative = cytotoxicity: at the top concentration
Excerpt: National Center for Advancing Translational Sciences [NCATS]
NIH Chemical Genomics Center [NCGC]
U.S. Environmental Protection Agency [EPA]
National Institutes of Environmental Health Sciences [NIEHS]
National Toxicology Program [NTP]
U.S. Food and Drug Administration [FDA]
HTRF phospho-H2AX (Ser139) assay (Cisbio Bioassays, US) enables the quantitative detection of the histone variant H2AX when phosphorylated on serine 139. When double-stranded DNA breaks, either by ionizing radiation or endogenous physiological processes, H2AX becomes phosphorylated at Ser139. This phospho-Ser139 serves as a sensitive biomarker for the detection of such breaks, localizing the site of DNA repair. So, HTRF phospho-H2AX Ser139 is a pertinent assay to study genome stability, the cell cycle, DNA repair, and it serves as a biomarker for cancer, and to understand aging. Wild type CHO-K1 cells were used to identify the inducers of Phospho-H2AX Ser 139 from the Tox21 compound collections. Also cytotoxicity of the Tox21 10K compound library against the CHO-K1 cell line was tested by measuring the cell viability using CellTiter-Glo assay (Promega, Madison, WI).
Tox21 Assay Protocol Summary:
The CHO-K1 cells suspended in culture medium containing 10% FBS were dispensed at 1000 cells/ 3 ul/well in 1536-well white wall/solid bottom plates (Greiner Bio-One North America, NC) using a Multidrop Combi (Thermo Fisher Scientific Inc., Waltham, MA). After the assay plates were incubated at 37C overnight, 23 nl of compounds at 15 concentrations (from 5-48 columns) or positive control (from 1 to 4 columns) were transferred to the assay plates using a Pintool station (Wako, San Diego, CA) into each well resulting in a final DMSO concentration of 0.76%. After 3hr incubation at 37C, 3 uL/well CellTiter-Glo luminescent cell viability reagent (Promega Corporation, Madison, WI) was added using a Flying Reagent Dispenser (FRD) (Aurora Discovery, CA). After incubation at room temperature for 30 min, the luminescence intensity was read using a ViewLux plate reader (PerkinElmer, Waltham, MA).
% is set by controls: 0 for no effect and ±100 for the full control effect; potency is the fitted concentration of half-maximal effect.

Structure (SMILES)	activity change, negative = cytotoxicity	Potency
COc1ccc(C(=O)c2c(C)n(CCN3CCOCC3)c3ccccc23)cc1	-1.03% [at 70.9 µM]	
Cc1ccc(N)c(C)c1		inactive
O=C1NC(=O)C(=O)C(=O)N1	0.282%	
N#CC(C#N)=C(C#N)C#N	4.46%	
CCNC(=O)NC(=O)/C(C#N)=N/OC	3.09%	
CCOP(=S)(OCC)SCSc1cc(Cl)ccc1Cl	12%	
C1CCNCC1	0.539%	
CC(C)(C)OOC(C)(C)CCC(C)(C)OOC(C)(C)C	0.384%	
O=C(O)C(Cl)(Cl)Br	-3.27%	
CCOC(=O)C1OC1(C)c1ccccc1 (stereo not given)		inactive
O=C(O)c1cc(Cl)ccc1Cl	3.53%	
CC(C)(c1ccccc1)c1cc(-n2nc3ccccc3n2)c(O)c(C(C)(C)c2ccccc2)c1	0.35% [at 70.9 µM]	
CCOP(=S)(S)OCC	-1.07%	
C#C[C@]1(O)CC[C@H]2[C@@H]3CCC4=CC(=O)CCC4=C3C=C[C@@]21CC		34.8 µM (active)
CCC[N+](CCC)(CCC)CCC	3.95%	
CCCCCCCCP(=O)(O)O	5.23%	
CCOP(=S)(OCC)Oc1ccc(S(C)=O)cc1 (stereo not given)	10.1%	
CCCCC(CC)CO[N+](=O)[O-] (stereo not given)	-0.0435%	
C=C(Cl)Cl	-0.0353%	
CN(C)C(=O)Nc1cccc(OC(=O)NC(C)(C)C)c1	-1.36%	

Structure (SMILES)	activity change, negative = cytotoxicity	Potency
Cc1nc(N(C)C)nc(OC(=O)N(C)C)c1C	-0.024%	
C[C@H]1O[C@H](OC2[C@@H](O)[C@@H](O)C(O)[C@H](O)[C@H]2O)[C@@H](N)C[C@@H]1N=C(N)C(=O)O (stereo not given in full)	0.0005%	
CCCCCBr	-2.07%	
O=C(NCNC(=O)NC1C(=O)NC(=O)N1CO)NC1C(=O)NC(=O)N1CO (stereo not given)	-3.08%	
CCCCC(CC)COC(=O)c1c(Br)c(Br)c(Br)c(Br)c1C(=O)OCC(CC)CCCC (stereo not given)	6.93% [at 70.9 µM]	
COC(=O)C1(O)c2ccccc2-c2ccccc21	1.42%	
O=C(O)C(F)(F)C(F)(F)C(F)(F)C(F)(F)C(F)(F)C(F)(F)C(F)(F)C(F)(F)F	-5.83%	
CC(C)CCCCCCCOC(=O)c1ccccc1C(=O)OCCCCCCCC(C)C	7.37%	
O=C(N[C@H]1CN2CCC1CC2)c1ccc2c(c1)OCCO2	1.38%	
CCC1(C2=NCCN2)Cc2ccccc2O1 (stereo not given)	-1.64% [at 70.9 µM]	
O=[N+]([O-])O[C@H]1CO[C@H]2[C@@H]1OC[C@H]2O[N+](=O)[O-]	-1.77% [at 70.9 µM]	
NC(=O)CF	-0.907%	
OCC1CO1 (stereo not given)	0.414%	
CN(C)N	-3.5%	
C=C(C)C(=O)OCCCCOC(=O)C(=C)C	-0.932%	
COP(=O)(OC)OC(Br)C(Cl)(Cl)Br (stereo not given)	-9.52%	
O=C(N/N=C/c1ccc([N+](=O)[O-])o1)c1cc([N+](=O)[O-])cc([N+](=O)[O-])c1O	5.55% [at 70.9 µM]	
OCCCl	4.67%	
c1ccc2sc(SNC3CCCCC3)nc2c1		inactive
CC[N+]1(C)CCCC(OC(=O)C(O)(c2ccccc2)c2ccccc2)C1 (stereo not given)	3.82% [at 70.9 µM]	
